The text below walks through data of PubChem BioAssay.

The nature of experiment [1]: EMT-state selective cytotoxicity in co-culture – imaging, PC-3E GFP, TEM4-18 mCherry, primary screen (AID 1345086;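 active = compounds killing one labelled cell type while sparing the other, by normalised counts and ratio limits, not self-fluorescent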;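 as to all read-outs here: cells exposed to compound for 72 h before imaging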;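 as to red/green cell ratio (normalised): normalised mesenchymal count divided by normalised epithelial count so high means epithelial killing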). The following applies: PC-3E GFP / TEM4-18 mCherry co-culture, imaging cell counts, at 1 µM; for red/green cell ratio (normalised): actives lie on both sides, counts scaled to control wells, 1 = unselective.
The target of experiment [2] is ATP-dependent translocase ABCB1 (Homo sapiens) (UniProt P08183). As to the kind of experiment: P-glycoprotein substrate transport blockade – cell-based (AID 377; in the data active = fluorescence slope change above about 50%). The note with it: MDR1-expressing cells, fluorescent substrate accumulation slope; stronger effect = higher value; concentration not given here.
The nature of experiment [3]: antimalarial activity against Dd2 strain (AID 2302;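 active = growth inhibition above 50% at the single 2 µM test dose, taken to imply half-maximal potency below 2 µM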;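 also: 0% = DMSO untreated growth and 100% = chloroquine plus artemisinin killed control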). The note with it: P. falciparum Dd2 in RBCs, LDH growth readout, 72 h; at 2 µM; stronger effect = higher value.
A short description of experiment [4]: human hepatoma cell viability loss – ATP luminescence, cytotoxicity control for P. falciparum antimalarial project, primary screen (AID 2303;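 active = inhibition above 50%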;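 also: 0% = DMSO wells and 100% = digitonin-killed cells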). The note with it: HepG2 viability, 24-48 h, at 10 µM, stronger effect = higher value.
Experiment [5] addresses L-lactate dehydrogenase (Plasmodium falciparum (isolate CDC / Honduras)) (UniProt Q27743). As to the kind of experiment: PfLDH activity inhibition – cell lysate, 3D7 strain, counter-screen for P. falciparum growth inhibition project (AID 2304; call rule not given here;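 also: 0% = vehicle and 100% = reference inhibitor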). The following applies: P. falciparum 3D7 crude extract, LDH APAD/NBT absorbance; at 2 µM; stronger effect = higher value.
A short description of experiment [6]: inhibition of 3D7 malaria parasite growth – strain 3D7 (AID 2306; call rule not given here;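 also: 0% = DMSO wells and 100% = chloroquine plus artemisinin control wells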). The note with it: P. falciparum 3D7 erythrocytic growth, LDH absorbance, 72 h; at 2 µM; stronger effect = higher value.
Experiment [7] is described as follows: GFP-Q80 aggregate reduction, neuronal-like cells, cell-based, NGF-treated PC12, GFPQ80 (AID 1614).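 Also: lower means fewer inclusions and 0 means no inclusions at all.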 The following applies: PC12 NGF-treated GFP-polyQ80 inclusion reduction.
The test system of experiment [8] is Aerobactin synthetase IucA (Klebsiella pneumoniae). As to the kind of experiment: inhibition of K. pneumoniae IucA enzyme – biochemical, Tocris library, absorbance (AID 1345561; call rule not given here;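 also: 100% = enzyme without compound and 0% = no enzyme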). The following applies: purified IucA enzyme assay, absorbance (OD) read-out; stronger effect = lower value;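 tested at 8 µM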.
The nature of experiment [9]: drug combination growth inhibition, ovarian cancer – cell-based, oncology-focused library, rucaparib conditional, profiling panel (AID 1508598). The following applies: patient-derived ovarian cancer cells, CellTiter-Glo viability, 144 h, stronger effect = lower value.
Where [10] appears, read: measured here: epithelial PC-3E GFP cell survival.
Where [11] appears, read: measured here: mesenchymal TEM4-18 mCherry cell survival.

Results filed as inconclusive are left out. Calls of active or inactive are those of the source.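 The calls were made as follows, unless noted: active = normalized viability below 100% at a tested concentration; inactive = the rest.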

Sequence of ATP-dependent translocase ABCB1 (Homo sapiens) (P08183 whole entry, looked up): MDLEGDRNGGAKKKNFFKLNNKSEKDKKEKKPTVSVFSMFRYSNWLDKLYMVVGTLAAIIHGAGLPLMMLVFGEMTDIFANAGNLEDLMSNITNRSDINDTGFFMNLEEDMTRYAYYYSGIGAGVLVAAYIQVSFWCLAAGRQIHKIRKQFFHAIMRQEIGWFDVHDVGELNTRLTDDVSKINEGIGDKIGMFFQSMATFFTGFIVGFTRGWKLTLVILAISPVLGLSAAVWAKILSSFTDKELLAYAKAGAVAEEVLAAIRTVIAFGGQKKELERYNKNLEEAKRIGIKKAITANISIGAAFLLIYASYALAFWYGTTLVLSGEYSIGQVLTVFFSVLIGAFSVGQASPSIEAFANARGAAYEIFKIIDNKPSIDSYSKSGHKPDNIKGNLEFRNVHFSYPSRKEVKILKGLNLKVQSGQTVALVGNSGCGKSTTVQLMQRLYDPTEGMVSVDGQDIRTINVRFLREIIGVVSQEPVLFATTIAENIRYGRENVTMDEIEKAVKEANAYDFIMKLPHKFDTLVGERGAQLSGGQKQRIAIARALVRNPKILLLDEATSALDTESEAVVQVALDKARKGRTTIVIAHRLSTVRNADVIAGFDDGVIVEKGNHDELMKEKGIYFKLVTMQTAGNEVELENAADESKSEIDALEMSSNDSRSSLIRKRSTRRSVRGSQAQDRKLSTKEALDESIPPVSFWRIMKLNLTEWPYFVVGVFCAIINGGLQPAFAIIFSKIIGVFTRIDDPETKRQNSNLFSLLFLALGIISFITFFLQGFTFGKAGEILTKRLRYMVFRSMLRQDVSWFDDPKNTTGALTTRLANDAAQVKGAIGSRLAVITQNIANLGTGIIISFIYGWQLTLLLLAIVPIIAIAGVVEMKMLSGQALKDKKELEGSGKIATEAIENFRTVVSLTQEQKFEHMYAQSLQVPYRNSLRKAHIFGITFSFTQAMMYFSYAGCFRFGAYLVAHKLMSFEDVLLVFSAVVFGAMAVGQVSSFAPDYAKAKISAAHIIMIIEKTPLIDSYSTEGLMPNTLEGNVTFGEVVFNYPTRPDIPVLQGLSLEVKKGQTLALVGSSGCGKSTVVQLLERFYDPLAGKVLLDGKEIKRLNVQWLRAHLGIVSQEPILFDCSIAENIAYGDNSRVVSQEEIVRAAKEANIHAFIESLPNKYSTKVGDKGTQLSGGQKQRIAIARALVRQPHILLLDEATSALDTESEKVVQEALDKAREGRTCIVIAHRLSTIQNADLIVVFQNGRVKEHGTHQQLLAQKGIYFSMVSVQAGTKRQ
Sequence of L-lactate dehydrogenase (Plasmodium falciparum (isolate CDC / Honduras)) (Q27743 whole entry, looked up): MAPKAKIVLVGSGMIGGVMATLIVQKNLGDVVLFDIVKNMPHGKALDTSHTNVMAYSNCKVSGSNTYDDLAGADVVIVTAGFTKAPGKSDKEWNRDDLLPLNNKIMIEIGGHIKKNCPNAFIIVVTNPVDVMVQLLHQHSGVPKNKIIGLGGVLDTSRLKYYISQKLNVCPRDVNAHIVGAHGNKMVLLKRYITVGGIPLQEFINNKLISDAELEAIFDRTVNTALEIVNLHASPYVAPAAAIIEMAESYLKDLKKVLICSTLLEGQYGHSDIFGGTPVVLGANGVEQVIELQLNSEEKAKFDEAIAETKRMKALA

Take `CC(=O)O[C@H]1CC2CCC3C(CC[C@@]4(C)C3C[C@H]([N+]3(C)CCCCC3)[C@@H]4OC(C)=O)[C@@]2(C)C[C@@H]1N1CCCCC1` (stereo partly specified): the red/green cell ratio (normalised) in experiment [1] is 0.86 (inactive). In addition, the figures for the normalised cell number in experiment [1] (setting [10]) and in experiment [1] (setting [11]) were 1.03 and 0.88, respectively.

In the case of `COc1c(F)c(F)cc(C(N)=O)c1F`, the red/green cell ratio (normalised) in experiment [1] was 1.04 (inactive). In addition, the normalised cell number in [1] (setting [10]) is 0.96; in experiment [1] (setting [11]) it was 0.99.

With `OC(c1cc(C(F)(F)F)nc2c(C(F)(F)F)cccc12)C1CCCCN1` (stereo unspecified), the fluorescence slope change in [2] is 96.4% (active). In addition, the results for the growth inhibition in [3] and in experiment [6] were 99% (active) and 96% (active), respectively. In addition, the inhibition in experiment [4] was -3% (inactive); in experiment [5], -6% (inactive).

In the case of `CN[C@@H]1[C@H](O[C@H]2[C@H](O[C@@H]3[C@@H](O)[C@H](O)[C@@H](N=C(N)N)[C@H](O)[C@H]3N=C(N)N)O[C@@H](C)[C@]2(O)C=O)O[C@@H](CO)[C@H](O)[C@H]1O`, in experiment [2], the fluorescence slope change was 2.1% (inactive).

For the molecule `COc1ccc(C2Sc3ccccc3N(CCN(C)C)C(=O)C2OC(C)=O)cc1` (stereo unspecified), in experiment [7], the inclusion score is 2.

For `CC(C)NC[C@H](O)COc1cccc2ccccc12`, in experiment [8], the remaining activity is 97% (inactive).

Turning to `Nc1nc(F)nc2c1ncn2[C@@H]1O[C@H](COP(=O)(O)O)[C@@H](O)[C@@H]1O`, the viability in experiment [9] (at 0.000305 µM, OCI-C5x cells, with rucaparib 10 µM, 100% = cells with rucaparib alone) was 107% (inactive); in experiment [9] (at 0.000305 µM, OCI-C5x cells, without rucaparib), 110% (inactive); in experiment [9] (at 0.000305 µM, OCI-P5x cells, with rucaparib 20 µM, 100% = cells with rucaparib alone), 111% (inactive); in experiment [9] (at 0.000305 µM, OCI-P5x cells, without rucaparib), 109% (inactive); in experiment [9] (at 0.00122 µM, OCI-C5x cells, with rucaparib 10 µM, 100% = cells with rucaparib alone), 107% (inactive); in experiment [9] (at 0.00122 µM, OCI-C5x cells, without rucaparib) it was 109% (inactive). The viability in experiment [9] (at 0.00122 µM, OCI-P5x cells, with rucaparib 20 µM, 100% = cells with rucaparib alone) is 106% (inactive); in experiment [9] (at 0.00122 µM, OCI-P5x cells, without rucaparib), 109% (inactive); in experiment [9] (at 0.00488 µM, OCI-C5x cells, with rucaparib 10 µM, 100% = cells with rucaparib alone), 105% (inactive); in experiment [9] (at 0.00488 µM, OCI-C5x cells, without rucaparib), 111% (inactive); in experiment [9] (at 0.00488 µM, OCI-P5x cells, with rucaparib 20 µM, 100% = cells with rucaparib alone), 107% (inactive); in experiment [9] (at 0.00488 µM, OCI-P5x cells, without rucaparib), 110% (inactive). For the same molecule, the viability in [9] (at 0.0195 µM, OCI-C5x cells, with rucaparib 10 µM, 100% = cells with rucaparib alone) was 97% (active); in experiment [9] (at 0.0195 µM, OCI-C5x cells, without rucaparib), 111% (inactive); in [9] (at 0.0195 µM, OCI-P5x cells, with rucaparib 20 µM, 100% = cells with rucaparib alone) it was 109% (inactive); in experiment [9] (at 0.0195 µM, OCI-P5x cells, without rucaparib) it was 108% (inactive); in [9] (at 0.0781 µM, OCI-C5x cells, with rucaparib 10 µM, 100% = cells with rucaparib alone) it was 101% (inactive); in [9] (at 0.0781 µM, OCI-C5x cells, without rucaparib) it was 112% (inactive). Further, the viability in experiment [9] (at 0.0781 µM, OCI-P5x cells, with rucaparib 20 µM, 100% = cells with rucaparib alone) was 109% (inactive); in experiment [9] (at 0.0781 µM, OCI-P5x cells, without rucaparib) it was 110% (inactive); in [9] (at 0.313 µM, OCI-C5x cells, with rucaparib 10 µM, 100% = cells with rucaparib alone), 87.1% (active); in experiment [9] (at 0.313 µM, OCI-C5x cells, without rucaparib), 98.3% (active); in [9] (at 0.313 µM, OCI-P5x cells, with rucaparib 20 µM, 100% = cells with rucaparib alone), 106% (inactive); in [9] (at 0.313 µM, OCI-P5x cells, without rucaparib), 107% (inactive). The viability in experiment [9] (at 1.25 µM, OCI-C5x cells, with rucaparib 10 µM, 100% = cells with rucaparib alone) is 82.9% (active); in experiment [9] (at 1.25 µM, OCI-C5x cells, without rucaparib) it was 78% (active); in experiment [9] (at 1.25 µM, OCI-P5x cells, with rucaparib 20 µM, 100% = cells with rucaparib alone), 114% (inactive); in [9] (at 1.25 µM, OCI-P5x cells, without rucaparib), 111% (inactive); in [9] (at 5 µM, OCI-C5x cells, with rucaparib 10 µM, 100% = cells with rucaparib alone) it was 58.5% (active); in [9] (at 5 µM, OCI-C5x cells, without rucaparib), 59.8% (active). The viability in experiment [9] (at 5 µM, OCI-P5x cells, with rucaparib 20 µM, 100% = cells with rucaparib alone) is 106% (inactive); in [9] (at 5 µM, OCI-P5x cells, without rucaparib), 78.1% (active).
